# Experimental data reported in the supplement of paper PMC12282887.
# ± gives the standard deviation of the averaged measurements.
# Key:
# Assay in all cases: promoter activity interaction Z-score (Lux/OD deviation from empty-vector control); higher = stronger promoter induction by the compound
# [1] = system: E. coli BW25113 robp lux reporter
# Summary of the method: (§1)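 Four 1:2 dilutions of each compound were tested in biological duplicates on E. coli BW25113 carrying low-copy luxCDABE promoter reporters, either wild type or deleted for one of three genes. Cultures of 40 µl LB Lennox in 384-well plates were kept at 37°C and read for OD600 and luminescence every 30 min for 12 h. Integration windows were 0–8 h for wild type and 1–9 h for deletion strains, and wells under 10% of the median growth value were discarded. The score is a Z-transformed residual of growth-normalised luminescence relative to a control fit.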
# [2] = system: E. coli BW25113 soxSp lux reporter
# Summary of the method: as §1
# [3] = system: E. coli BW25113 tolCp lux reporter
# Summary of the method: as §1
# [4] = 20 µg/ml, genetic background: wild type
# [5] = 20 µg/ml, genetic background: ΔmarA
# [6] = 20 µg/ml, genetic background: Δrob
# [7] = 20 µg/ml, genetic background: ΔsoxS
# [8] = 39.9 µg/ml, genetic background: wild type
# [9] = 39.9 µg/ml, genetic background: ΔmarA
# [10] = 39.9 µg/ml, genetic background: Δrob
# [11] = 39.9 µg/ml, genetic background: ΔsoxS
# [12] = 79.8 µg/ml, genetic background: wild type
# [13] = 79.8 µg/ml, genetic background: ΔmarA
# [14] = 79.8 µg/ml, genetic background: Δrob
# [15] = 79.8 µg/ml, genetic background: ΔsoxS
# [16] = 159.6 µg/ml, genetic background: wild type
# [17] = 159.6 µg/ml, genetic background: ΔmarA
# [18] = 159.6 µg/ml, genetic background: Δrob
# [19] = 159.6 µg/ml, genetic background: ΔsoxS
smiles,measurement,setting,value
NC[C@H](O)c1ccc(O)c(O)c1 [Noradrenalin],promoter activity interaction Z-score,[1]; [4],0.547 ± 0.64
same,promoter activity interaction Z-score,[1]; [5],0.384 ± 0.1
same,promoter activity interaction Z-score,[1]; [6],0.384 ± 0.47
same,promoter activity interaction Z-score,[1]; [7],1.12 ± 0.86
same,promoter activity interaction Z-score,[1]; [8],0.762 ± 0.056
same,promoter activity interaction Z-score,[1]; [9],1.14 ± 0.33
same,promoter activity interaction Z-score,[1]; [10],0.129 ± 0.011
same,promoter activity interaction Z-score,[1]; [11],0.395 ± 0.56
same,promoter activity interaction Z-score,[1]; [12],0.33 ± 0.14
same,promoter activity interaction Z-score,[1]; [13],-0.159 ± 0.14
same,promoter activity interaction Z-score,[1]; [14],-0.0403 ± 0.17
same,promoter activity interaction Z-score,[1]; [15],0.042 ± 0.74
same,promoter activity interaction Z-score,[1]; [16],0.223 ± 0.48
same,promoter activity interaction Z-score,[1]; [17],-0.276 ± 0.24
same,promoter activity interaction Z-score,[1]; [18],-0.36 ± 0.58
same,promoter activity interaction Z-score,[1]; [19],-0.182 ± 0.36
same,promoter activity interaction Z-score,[2]; [4],-0.0849 ± 0.038
same,promoter activity interaction Z-score,[2]; [5],-0.0801 ± 0.073
same,promoter activity interaction Z-score,[2]; [6],-0.113 ± 0.058
same,promoter activity interaction Z-score,[2]; [7],0.0191 ± 0.33
same,promoter activity interaction Z-score,[2]; [8],0.0167 ± 0.12
same,promoter activity interaction Z-score,[2]; [9],-0.0796 ± 0.033
same,promoter activity interaction Z-score,[2]; [10],-0.0193 ± 0.2
same,promoter activity interaction Z-score,[2]; [11],0.0258 ± 0.27
same,promoter activity interaction Z-score,[2]; [12],-0.0633 ± 0.035
same,promoter activity interaction Z-score,[2]; [13],-0.258 ± 0.028
same,promoter activity interaction Z-score,[2]; [14],-0.159 ± 0.19
same,promoter activity interaction Z-score,[2]; [15],-0.00763 ± 0.11
same,promoter activity interaction Z-score,[2]; [16],-0.154 ± 0.0074
same,promoter activity interaction Z-score,[2]; [17],-0.357 ± 0.097
same,promoter activity interaction Z-score,[2]; [18],-0.388 ± 0.16
same,promoter activity interaction Z-score,[2]; [19],-0.0342 ± 0.11
same,promoter activity interaction Z-score,[3]; [4],0.0786 ± 0.23
same,promoter activity interaction Z-score,[3]; [5],0.206 ± 1.2
same,promoter activity interaction Z-score,[3]; [6],-0.339 ± 0.25
same,promoter activity interaction Z-score,[3]; [7],-0.485 ± 0.31
same,promoter activity interaction Z-score,[3]; [8],-0.478 ± 0.28
same,promoter activity interaction Z-score,[3]; [9],0.198 ± 0.13
same,promoter activity interaction Z-score,[3]; [10],-0.000984 ± 1.4
same,promoter activity interaction Z-score,[3]; [11],-0.431 ± 0.54
same,promoter activity interaction Z-score,[3]; [12],0.0142 ± 0.56
same,promoter activity interaction Z-score,[3]; [13],-0.267 ± 0.49
same,promoter activity interaction Z-score,[3]; [14],0.254 ± 0.35
same,promoter activity interaction Z-score,[3]; [15],-0.273 ± 0.31
same,promoter activity interaction Z-score,[3]; [16],-0.957 ± 1.4
same,promoter activity interaction Z-score,[3]; [17],-0.659 ± 0.07
same,promoter activity interaction Z-score,[3]; [18],-0.565 ± 0.4
same,promoter activity interaction Z-score,[3]; [19],-0.633 ± 0.011
